Data published in the supplement of paper PMC11732987, “Enantioselective OTUD7B fragment discovery through chemoproteomics screening and high-throughput optimisation” (Communications Chemistry, 2025).

Columns and labels:
Assay in all cases: log2 ratio of Biotin-Ahx-Ub-VS probe labelling (fragment/DMSO); higher = less target engagement (more negative = stronger competition), active = hit call of the paper (q ≤ 0.05, log2 ratio ≤ -1)
Conditions in all cases: compound concentration: 200 uM; treatment time: 3 h
[1] = molecular target: T1, USP42 (UniProt Q9H9J4)
T1 sequence (whole entry): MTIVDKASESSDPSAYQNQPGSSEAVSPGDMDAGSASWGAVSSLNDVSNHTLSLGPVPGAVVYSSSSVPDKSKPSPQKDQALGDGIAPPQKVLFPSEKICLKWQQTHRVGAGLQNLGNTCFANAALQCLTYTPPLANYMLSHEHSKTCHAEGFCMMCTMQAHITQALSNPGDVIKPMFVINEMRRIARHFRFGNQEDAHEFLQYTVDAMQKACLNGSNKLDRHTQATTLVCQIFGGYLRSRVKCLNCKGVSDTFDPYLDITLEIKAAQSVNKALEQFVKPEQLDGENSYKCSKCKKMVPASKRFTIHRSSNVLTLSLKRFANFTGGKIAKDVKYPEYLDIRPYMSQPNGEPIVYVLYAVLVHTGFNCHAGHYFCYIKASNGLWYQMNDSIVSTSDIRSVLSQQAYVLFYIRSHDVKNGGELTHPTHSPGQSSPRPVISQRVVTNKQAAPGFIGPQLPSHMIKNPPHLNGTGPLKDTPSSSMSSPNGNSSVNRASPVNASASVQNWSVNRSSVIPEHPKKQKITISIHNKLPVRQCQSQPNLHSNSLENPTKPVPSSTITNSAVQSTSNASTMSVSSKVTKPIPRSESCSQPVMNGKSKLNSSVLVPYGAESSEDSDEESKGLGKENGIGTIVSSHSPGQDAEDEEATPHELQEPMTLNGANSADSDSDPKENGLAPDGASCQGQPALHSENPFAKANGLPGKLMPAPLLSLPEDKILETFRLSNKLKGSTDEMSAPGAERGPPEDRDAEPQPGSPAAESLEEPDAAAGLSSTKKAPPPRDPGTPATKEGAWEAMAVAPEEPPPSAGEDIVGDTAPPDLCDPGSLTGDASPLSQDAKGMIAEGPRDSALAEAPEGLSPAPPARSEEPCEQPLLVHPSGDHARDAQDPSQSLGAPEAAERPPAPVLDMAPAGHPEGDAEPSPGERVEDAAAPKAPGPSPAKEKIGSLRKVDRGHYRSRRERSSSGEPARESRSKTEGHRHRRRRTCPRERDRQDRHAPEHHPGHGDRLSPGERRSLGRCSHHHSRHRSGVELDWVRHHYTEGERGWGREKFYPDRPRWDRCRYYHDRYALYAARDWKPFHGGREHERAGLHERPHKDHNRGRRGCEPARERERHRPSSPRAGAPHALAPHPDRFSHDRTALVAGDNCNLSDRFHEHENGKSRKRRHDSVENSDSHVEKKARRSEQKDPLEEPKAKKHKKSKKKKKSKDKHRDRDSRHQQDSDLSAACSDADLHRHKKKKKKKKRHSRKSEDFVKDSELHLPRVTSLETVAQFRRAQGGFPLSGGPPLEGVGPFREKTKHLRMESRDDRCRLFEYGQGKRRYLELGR
Method in brief: (§1)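 Values give the average log2 ratio of fragment to vehicle, assessed by unpaired t-test on global-median-normalised Spectronaut label-free quantities. Proteins needed ≥2 unique peptides. HEK293T lysate (495 µg per sample) was treated in triplicate with fragment at 200 µM or vehicle for 3 h and then with Biotin-Ahx-Ub-VS at 0.5 µM final for 1 h. Labelled DUBs were NeutrAvidin-enriched, digested and run by diaPASEF LC-MS/MS.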

[2] = molecular target: USP46 (UniProt P62068)
Chain of USP46 (P62068 whole entry): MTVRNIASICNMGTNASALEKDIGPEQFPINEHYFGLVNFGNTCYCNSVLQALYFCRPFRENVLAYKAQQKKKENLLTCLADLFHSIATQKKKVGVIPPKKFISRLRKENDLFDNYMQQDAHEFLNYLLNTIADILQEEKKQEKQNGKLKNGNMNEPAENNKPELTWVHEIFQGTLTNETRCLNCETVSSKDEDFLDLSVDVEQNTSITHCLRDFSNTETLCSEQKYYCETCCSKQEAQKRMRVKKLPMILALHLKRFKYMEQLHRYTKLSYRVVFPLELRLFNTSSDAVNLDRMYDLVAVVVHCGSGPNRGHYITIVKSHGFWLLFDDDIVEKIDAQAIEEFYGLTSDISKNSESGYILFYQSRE
Method in brief: as §1

[3] = molecular target: T2, USP47 (UniProt Q96K76)
T2 sequence (whole entry): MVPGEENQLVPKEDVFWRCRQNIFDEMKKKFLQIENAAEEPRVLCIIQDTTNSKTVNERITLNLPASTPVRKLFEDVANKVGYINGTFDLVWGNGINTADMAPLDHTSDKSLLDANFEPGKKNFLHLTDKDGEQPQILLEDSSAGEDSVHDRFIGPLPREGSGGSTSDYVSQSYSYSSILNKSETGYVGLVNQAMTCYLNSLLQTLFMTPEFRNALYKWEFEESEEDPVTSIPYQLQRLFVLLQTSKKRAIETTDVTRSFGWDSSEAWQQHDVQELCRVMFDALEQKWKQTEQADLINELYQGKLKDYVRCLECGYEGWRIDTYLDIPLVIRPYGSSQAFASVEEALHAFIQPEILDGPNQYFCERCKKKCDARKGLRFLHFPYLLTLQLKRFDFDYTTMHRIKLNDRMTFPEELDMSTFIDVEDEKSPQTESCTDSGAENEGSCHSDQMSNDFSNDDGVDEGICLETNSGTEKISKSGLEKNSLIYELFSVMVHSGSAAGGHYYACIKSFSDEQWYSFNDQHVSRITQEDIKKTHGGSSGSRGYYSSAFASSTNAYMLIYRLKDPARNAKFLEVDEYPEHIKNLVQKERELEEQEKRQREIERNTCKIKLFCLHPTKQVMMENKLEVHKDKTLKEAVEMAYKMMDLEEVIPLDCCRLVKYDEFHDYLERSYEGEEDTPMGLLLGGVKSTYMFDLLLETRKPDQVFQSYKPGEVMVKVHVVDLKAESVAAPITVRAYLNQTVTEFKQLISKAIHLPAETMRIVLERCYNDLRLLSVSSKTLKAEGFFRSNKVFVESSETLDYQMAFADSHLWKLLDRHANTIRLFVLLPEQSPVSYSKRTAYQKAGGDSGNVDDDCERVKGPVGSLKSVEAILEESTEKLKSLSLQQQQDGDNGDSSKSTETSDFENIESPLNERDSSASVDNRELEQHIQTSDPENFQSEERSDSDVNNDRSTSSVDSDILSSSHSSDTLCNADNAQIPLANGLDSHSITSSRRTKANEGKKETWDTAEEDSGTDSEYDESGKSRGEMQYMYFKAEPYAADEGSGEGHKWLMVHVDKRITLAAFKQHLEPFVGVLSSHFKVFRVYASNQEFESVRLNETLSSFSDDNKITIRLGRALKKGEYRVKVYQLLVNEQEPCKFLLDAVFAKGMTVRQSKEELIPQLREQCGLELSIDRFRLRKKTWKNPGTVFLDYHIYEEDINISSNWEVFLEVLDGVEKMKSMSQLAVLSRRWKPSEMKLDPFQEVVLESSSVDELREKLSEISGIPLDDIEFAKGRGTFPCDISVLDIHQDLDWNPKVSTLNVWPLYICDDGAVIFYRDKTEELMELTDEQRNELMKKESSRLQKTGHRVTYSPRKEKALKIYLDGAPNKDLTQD
Method in brief: as §1

[4] = molecular target: T3, USP48 (UniProt Q86UV5)
T3 sequence (whole entry): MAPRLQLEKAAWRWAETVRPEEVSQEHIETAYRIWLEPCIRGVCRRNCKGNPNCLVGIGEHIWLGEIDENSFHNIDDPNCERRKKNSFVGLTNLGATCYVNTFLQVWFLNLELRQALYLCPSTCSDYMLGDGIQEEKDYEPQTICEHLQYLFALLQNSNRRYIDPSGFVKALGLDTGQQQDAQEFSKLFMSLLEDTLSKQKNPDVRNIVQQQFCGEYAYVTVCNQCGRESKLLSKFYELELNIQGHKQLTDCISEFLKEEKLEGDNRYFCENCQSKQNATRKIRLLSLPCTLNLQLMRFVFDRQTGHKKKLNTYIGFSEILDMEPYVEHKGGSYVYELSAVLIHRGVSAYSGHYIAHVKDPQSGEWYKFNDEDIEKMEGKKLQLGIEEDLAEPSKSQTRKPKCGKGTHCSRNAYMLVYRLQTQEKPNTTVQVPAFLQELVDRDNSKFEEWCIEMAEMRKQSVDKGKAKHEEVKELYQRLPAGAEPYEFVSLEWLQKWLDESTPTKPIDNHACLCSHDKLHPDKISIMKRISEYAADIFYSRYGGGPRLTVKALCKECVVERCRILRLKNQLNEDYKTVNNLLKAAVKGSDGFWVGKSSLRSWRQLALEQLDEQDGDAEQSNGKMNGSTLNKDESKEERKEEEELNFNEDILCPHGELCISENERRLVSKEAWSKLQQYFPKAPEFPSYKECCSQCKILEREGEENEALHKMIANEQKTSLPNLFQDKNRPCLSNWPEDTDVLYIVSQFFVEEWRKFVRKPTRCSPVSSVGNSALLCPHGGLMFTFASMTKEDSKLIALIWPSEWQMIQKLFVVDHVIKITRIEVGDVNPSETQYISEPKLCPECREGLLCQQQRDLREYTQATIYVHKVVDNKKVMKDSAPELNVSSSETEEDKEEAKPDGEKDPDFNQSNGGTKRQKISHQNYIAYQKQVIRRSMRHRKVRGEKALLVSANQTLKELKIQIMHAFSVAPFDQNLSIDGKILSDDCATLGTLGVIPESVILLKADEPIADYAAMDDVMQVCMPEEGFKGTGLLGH
Method in brief: as §1

[5] = molecular target: T4, USP5 (UniProt P45974)
T4 sequence (whole entry): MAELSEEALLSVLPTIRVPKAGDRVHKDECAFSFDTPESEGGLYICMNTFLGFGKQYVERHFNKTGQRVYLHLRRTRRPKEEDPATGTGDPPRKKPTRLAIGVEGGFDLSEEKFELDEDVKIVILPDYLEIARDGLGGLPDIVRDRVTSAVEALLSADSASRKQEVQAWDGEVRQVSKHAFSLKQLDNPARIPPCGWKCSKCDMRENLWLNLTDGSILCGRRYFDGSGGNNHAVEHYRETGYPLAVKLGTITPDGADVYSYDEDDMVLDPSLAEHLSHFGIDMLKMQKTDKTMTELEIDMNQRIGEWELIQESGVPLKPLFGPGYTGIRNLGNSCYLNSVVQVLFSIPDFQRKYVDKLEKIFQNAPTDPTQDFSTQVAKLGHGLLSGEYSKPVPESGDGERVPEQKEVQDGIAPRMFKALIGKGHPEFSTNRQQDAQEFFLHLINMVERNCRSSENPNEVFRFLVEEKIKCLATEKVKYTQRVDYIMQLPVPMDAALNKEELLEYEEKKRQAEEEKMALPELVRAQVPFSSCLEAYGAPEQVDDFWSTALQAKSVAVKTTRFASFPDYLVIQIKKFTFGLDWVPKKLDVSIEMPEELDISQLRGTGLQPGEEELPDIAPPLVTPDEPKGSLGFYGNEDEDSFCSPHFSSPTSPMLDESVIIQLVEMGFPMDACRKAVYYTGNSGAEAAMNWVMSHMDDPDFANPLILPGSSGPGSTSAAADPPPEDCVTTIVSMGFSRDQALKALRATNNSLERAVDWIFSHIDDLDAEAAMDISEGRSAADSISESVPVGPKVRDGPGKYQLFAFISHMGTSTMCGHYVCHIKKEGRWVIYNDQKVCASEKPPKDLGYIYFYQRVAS
Method in brief: as §1

[6] = molecular target: USP54 (UniProt Q70EL1)
Method in brief: as §1

[7] = molecular target: USP7 (UniProt Q93009)
Chain of USP7 (Q93009 whole entry, looked up): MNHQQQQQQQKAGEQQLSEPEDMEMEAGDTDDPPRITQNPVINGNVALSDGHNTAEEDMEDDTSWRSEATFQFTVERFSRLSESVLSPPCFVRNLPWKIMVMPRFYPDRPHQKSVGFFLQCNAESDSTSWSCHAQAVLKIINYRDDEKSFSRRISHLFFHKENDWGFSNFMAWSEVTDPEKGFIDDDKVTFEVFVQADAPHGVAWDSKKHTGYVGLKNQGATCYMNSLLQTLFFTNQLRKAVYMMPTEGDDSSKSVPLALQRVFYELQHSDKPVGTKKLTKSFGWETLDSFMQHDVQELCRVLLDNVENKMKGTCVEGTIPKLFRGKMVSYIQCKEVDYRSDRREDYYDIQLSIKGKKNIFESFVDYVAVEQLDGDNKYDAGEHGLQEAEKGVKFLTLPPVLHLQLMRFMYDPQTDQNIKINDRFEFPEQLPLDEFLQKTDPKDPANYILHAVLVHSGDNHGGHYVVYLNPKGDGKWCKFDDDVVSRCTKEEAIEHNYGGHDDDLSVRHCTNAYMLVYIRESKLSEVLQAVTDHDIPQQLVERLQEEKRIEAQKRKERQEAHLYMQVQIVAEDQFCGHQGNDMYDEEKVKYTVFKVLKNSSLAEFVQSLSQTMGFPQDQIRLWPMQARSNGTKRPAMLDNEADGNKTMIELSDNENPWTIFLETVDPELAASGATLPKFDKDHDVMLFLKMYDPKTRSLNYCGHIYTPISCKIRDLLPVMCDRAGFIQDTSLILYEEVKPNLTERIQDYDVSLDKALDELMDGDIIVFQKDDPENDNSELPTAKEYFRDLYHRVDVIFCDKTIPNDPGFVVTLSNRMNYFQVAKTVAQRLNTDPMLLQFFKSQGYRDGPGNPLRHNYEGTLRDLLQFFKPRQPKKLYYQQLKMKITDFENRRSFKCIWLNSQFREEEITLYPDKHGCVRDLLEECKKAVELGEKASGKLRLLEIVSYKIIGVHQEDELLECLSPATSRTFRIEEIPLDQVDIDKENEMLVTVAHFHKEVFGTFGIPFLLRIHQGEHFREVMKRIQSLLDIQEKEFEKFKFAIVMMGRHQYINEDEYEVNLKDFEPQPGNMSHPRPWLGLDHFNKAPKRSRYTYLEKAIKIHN
Method in brief: as §1

[8] = molecular target: T5, USP8 (UniProt P40818)
T5 sequence (whole entry): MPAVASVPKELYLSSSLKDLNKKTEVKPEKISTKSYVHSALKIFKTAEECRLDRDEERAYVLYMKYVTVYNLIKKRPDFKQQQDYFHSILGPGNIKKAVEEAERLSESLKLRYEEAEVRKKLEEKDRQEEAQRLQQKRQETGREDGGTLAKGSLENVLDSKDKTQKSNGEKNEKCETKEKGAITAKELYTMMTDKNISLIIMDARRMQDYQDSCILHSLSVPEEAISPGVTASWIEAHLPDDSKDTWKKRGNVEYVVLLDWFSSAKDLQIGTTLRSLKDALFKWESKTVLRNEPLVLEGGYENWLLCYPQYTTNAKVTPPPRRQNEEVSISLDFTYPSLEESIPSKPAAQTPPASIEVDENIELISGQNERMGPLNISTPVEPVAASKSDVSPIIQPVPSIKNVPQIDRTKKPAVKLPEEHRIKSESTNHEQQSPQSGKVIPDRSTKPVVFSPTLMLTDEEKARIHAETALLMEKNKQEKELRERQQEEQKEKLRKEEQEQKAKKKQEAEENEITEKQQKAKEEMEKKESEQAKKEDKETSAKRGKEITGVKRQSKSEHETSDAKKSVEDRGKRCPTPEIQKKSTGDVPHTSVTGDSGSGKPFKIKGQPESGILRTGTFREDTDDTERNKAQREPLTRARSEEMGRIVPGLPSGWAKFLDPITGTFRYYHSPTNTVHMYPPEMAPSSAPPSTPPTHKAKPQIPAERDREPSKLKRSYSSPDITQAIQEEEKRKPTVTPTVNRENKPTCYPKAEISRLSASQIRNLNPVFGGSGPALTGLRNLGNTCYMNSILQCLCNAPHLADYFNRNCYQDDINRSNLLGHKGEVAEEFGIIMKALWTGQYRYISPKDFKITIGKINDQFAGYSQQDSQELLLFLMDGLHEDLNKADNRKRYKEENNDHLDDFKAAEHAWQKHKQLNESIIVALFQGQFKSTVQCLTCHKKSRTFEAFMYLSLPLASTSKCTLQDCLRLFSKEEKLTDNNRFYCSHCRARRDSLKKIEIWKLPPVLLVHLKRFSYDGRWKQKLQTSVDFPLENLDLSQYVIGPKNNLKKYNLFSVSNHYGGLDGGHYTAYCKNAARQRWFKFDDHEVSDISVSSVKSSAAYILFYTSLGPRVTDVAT
Method in brief: as §1

[9] = molecular target: USP9X (UniProt Q93008)
Chain of USP9X (Q93008 whole entry): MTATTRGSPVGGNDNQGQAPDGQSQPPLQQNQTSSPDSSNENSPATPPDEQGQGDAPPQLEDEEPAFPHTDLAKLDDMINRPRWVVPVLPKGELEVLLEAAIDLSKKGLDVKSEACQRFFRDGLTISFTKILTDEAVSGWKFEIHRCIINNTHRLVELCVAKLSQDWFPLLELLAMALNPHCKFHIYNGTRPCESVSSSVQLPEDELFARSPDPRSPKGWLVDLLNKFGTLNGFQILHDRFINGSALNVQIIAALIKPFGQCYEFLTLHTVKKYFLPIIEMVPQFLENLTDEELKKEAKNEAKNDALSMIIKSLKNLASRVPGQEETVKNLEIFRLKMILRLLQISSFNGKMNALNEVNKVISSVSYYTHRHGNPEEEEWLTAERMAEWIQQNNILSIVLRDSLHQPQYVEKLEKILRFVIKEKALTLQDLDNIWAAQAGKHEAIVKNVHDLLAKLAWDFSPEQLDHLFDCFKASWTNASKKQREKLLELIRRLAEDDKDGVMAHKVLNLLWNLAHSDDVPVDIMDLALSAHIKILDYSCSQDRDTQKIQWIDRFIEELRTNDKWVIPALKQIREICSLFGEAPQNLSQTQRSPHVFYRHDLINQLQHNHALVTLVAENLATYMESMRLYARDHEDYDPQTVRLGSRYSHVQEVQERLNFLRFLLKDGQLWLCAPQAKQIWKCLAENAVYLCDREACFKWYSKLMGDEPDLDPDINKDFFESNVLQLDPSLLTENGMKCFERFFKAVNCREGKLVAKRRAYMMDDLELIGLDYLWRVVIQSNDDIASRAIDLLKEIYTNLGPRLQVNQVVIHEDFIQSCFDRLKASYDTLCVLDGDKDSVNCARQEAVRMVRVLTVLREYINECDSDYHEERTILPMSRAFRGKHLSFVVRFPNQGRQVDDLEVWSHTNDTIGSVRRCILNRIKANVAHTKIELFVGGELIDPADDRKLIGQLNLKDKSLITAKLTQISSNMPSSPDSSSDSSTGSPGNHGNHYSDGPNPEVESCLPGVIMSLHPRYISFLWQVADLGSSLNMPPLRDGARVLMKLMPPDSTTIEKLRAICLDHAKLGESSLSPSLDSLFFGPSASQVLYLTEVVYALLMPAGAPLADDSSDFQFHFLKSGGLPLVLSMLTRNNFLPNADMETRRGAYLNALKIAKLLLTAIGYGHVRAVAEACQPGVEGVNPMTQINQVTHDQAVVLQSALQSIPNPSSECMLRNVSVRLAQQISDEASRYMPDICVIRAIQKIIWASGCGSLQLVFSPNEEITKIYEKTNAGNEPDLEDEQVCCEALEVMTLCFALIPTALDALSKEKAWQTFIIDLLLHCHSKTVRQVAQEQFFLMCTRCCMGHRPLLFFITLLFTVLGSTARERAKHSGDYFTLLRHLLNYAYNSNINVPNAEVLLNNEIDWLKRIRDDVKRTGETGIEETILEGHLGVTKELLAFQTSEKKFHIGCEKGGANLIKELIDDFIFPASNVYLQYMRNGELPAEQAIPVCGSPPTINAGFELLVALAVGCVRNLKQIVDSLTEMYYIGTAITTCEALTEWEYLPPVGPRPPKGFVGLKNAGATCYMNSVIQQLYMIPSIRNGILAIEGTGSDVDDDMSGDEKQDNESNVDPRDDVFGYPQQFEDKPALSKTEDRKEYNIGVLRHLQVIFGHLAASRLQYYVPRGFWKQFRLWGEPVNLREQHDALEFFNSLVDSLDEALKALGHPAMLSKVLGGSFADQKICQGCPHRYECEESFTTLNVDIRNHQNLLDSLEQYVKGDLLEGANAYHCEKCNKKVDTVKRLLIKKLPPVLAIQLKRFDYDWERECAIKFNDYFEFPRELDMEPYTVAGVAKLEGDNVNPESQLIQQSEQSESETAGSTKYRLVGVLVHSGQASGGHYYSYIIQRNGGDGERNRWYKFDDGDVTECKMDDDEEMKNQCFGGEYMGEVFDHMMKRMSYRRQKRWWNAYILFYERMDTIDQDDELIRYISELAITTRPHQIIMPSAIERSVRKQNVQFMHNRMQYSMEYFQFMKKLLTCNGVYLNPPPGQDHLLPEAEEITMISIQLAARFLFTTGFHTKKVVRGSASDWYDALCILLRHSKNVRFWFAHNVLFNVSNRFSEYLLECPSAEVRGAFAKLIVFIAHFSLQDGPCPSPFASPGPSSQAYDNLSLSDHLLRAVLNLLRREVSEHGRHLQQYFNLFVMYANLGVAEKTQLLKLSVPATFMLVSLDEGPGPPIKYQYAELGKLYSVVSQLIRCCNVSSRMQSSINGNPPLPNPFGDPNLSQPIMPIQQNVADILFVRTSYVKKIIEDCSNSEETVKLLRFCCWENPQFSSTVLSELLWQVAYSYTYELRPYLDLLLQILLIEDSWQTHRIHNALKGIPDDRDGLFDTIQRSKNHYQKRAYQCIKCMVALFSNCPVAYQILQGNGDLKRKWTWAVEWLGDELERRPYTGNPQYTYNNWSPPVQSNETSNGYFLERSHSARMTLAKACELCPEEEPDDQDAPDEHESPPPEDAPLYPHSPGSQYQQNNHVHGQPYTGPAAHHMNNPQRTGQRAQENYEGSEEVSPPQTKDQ
Method in brief: as §1

[10] = molecular target: UniProt O00487
Chain of UniProt O00487 (O00487 whole entry): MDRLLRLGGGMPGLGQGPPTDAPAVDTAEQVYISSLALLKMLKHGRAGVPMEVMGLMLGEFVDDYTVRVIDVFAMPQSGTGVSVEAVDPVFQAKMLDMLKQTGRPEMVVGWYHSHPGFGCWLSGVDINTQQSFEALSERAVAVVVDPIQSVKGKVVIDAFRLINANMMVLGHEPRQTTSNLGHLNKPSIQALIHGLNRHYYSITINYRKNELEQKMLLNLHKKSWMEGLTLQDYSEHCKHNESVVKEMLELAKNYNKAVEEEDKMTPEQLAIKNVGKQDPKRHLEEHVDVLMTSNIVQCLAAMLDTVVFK
Method in brief: as §1

Measured: log2 ratio of Biotin-Ahx-Ub-VS probe labelling

Cc1n[nH]c2c1CN(C(=O)CCl)CC2
active: [3] -1.08 | [8] -1.11
inactive: [1] 0.421 | [2] -0.91 | [4] -0.779 | [5] -0.67 | [6] 0.337 | [7] -0.758 | [9] -0.85 | [10] -0.184

COCC[C@@H](NC(=O)CCl)c1ccccc1
inactive: [1] 0.331 | [2] 0.164 | [3] -0.122 | [4] -0.261 | [5] 0.0242 | [6] 0.235 | [7] -0.0296 | [8] -0.0978 | [9] -0.0244 | [10] -0.0153
